The list is not random: actives were taken first. Their share in the collection is about 2.2%.
TRPM1 prom inh = reduces MITF-dependent TRPM1 promoter luciferase signal; SK-MEL-5 TRPM1 promoter luciferase, 24 h; inhibition, % at 12.5 µM; 330,000 tested, 0.83% active;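 active = mean inhibition across replicates of 60% or more, whatever share of single replicates reaches that level; inconclusive = some that reach 60%, reason not given; inactive = mean inhibition across replicates below 60%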
LGR2 antag = blocks bursicon-induced cAMP signaling via Drosophila LGR2. HEK293 LGR2, CRE-luciferase, bursicon-stimulated, 4 h. inhibition, % at 9.99 µM. 380,000 tested, 0.35% active. AID 720647;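 active = drop in luminescence signal, shown as inhibition above about 50% in the replicate tests, limit read from the data, passing the limit was not always enough; inconclusive = probably only some replicates passing the limit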;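 note: agonist challenge used bursicon conditioned medium at about half maximal strength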
LMP1 NFkB inh = inhibitors of Epstein-Barr LMP1-induced NF-kappaB reporter; inhibition, % at 12.5 µM; AID 504558; 350,000 tested, 0.69% active; LMP1-induced NF-kappaB luciferase reporter cells, luminescence; in the data active = inhibition above about 41%; inconclusive = no clear call, values can overlap the other calls;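 note: 0% = neutral control wells and 100% = reference inhibitor control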
Shn3 inh set2 = inhibitors of Schnurri-3 3'UTR reporter in osteoblasts; Clone20 osteoblast Shn3 3'UTR firefly luciferase, 24 h; inhibition, % at 12.5 µM; 360,000 tested, 0.52% active; AID 588674;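 active = mean inhibition of at least 75% with every replicate also reaching 75%; inconclusive = mean inhibition at least 75% but some replicate below; inactive = mean inhibition below 75%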;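 note: 0% = median of neutral control wells and 100% = pilot-screen positive control compound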
PAX8 reporter = lowers PAX8-driven luciferase in RMG-I cells; RMG-I TPO-luciferase reporter, SteadyGlo, 24 h; inhibition, % at 12.6 µM; 360,000 tested, 1.2% active; AID 652154;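 active = mean replicate inhibition at least 60% with every replicate also reaching 60%; inconclusive = only one of the two criteria is met; inactive = mean below 60% and not all replicates reaching 60%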;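 note: luciferase light reporting Pax8 driven TPO promoter activity; plate controls were median of neutral control wells for no effect and mitoxantrone controls for full effect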
EWS-Fli inh = inhibitors of EWS/Fli oncoprotein transcriptional activity | A673 NR0B1-luciferase reporter, viability-normalised | inhibition, % at 12.6 µM | 350,000 tested, 0.67% active;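 active = mean inhibition of at least 50% after viability correction, with every replicate also passing that limit; inconclusive = mean reaches 50% but only one of two replicates passes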;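 note: firefly luciferase signal divided by Alamar Blue viability fluorescence both relative to DMSO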
* marks the source's active call; other numbers are inactive results; ? = inconclusive; nt = no result given.

SMILES	TRPM1 prom inh	LGR2 antag	LMP1 NFkB inh	Shn3 inh set2	PAX8 reporter	EWS-Fli inh
CCCNC(=O)N(C)C[C@H]1Oc2cc(C#CC(C)(C)O)ccc2S(=O)(=O)N([C@H](C)CO)C[C@H]1C	nt	17	nt	nt	-5	-1
O=c1ccc(N=Nc2ccccc2)ccc1O	7	-17	5	-14	5	15
Cc1cccc(-c2ccc([C@@H]3[C@@H](CO)N4C(=O)CN(C(=O)NC5CCCCC5)C[C@@H]34)cc2)c1	nt	9	nt	nt	nt	4
Cc1cc(Cl)c(S(=O)(=O)N2CCSCC2)cc1OCC(=O)NC1CCCCC1	48	nt	24	88*	nt	nt
O=C(Nc1ccc(F)c(Cl)c1)c1cc(C2CCCCN2C(=O)c2ccc(Cl)cc2)on1 (configuration not stated)	nt	10	nt	10	9	16
Cc1ccc(Cl)c(NC(=O)COC(=O)c2ccccc2C(=O)c2ccc(Cl)c([N+](=O)[O-])c2)c1Cl	87*	-1	73*	56	16	nt
Cc1ccc(-c2nc(-c3ccccn3)no2)cc1	90*	nt	88*	92*	nt	nt
CN(C)c1ccc(C(=O)c2ccccc2)cc1	-71	nt	-20	-44	nt	nt
O=C(Nc1nnc(SCc2ccc(F)cc2)s1)c1ccccn1	1	-15	45*	77	17	-10
C[C@@H]1CCCCO[C@H](CN(C)S(=O)(=O)c2ccc(Cl)cc2)[C@@H](C)CN([C@@H](C)CO)C(=O)c2cc(NS(=O)(=O)c3ccc(Cl)cc3)ccc2O1	nt	15	nt	nt	68*	-24
O=C(C[C@@H]1C[C@H]2c3cc(NC(=O)C4CCC4)ccc3O[C@H]2[C@H](CO)O1)NC1CCCCC1	nt	11	nt	nt	13	-9
Cc1ccc(S(=O)(=O)Nc2ccc3c(c2)C(=O)N([C@H](C)CO)C[C@H](C)[C@H](CN(C)C(=O)CCCN(C)C)OCCCC[C@H](C)O3)cc1	nt	9	nt	nt	11	-2
CCN1/C(=C\C(=S)Nc2ccccc2)Sc2ccccc21	-12	nt	-15	38	-71	-62
COc1cccc(C#Cc2ccc([C@H]3[C@@H](C#N)N(C(=O)c4ccccn4)[C@@H]3CO)cc2)c1	nt	35	nt	nt	76*	-39
O=C(C[C@H]1CC[C@H](NC(=O)c2cccc(F)c2)[C@@H](CO)O1)NCc1ccccc1	nt	8	nt	nt	-3	-4
CC1=NNC(=O)/C1=C\c1cn(-c2ccccc2)nc1-c1cccs1	98*	59*	10	64	4	77*
CCN(CC)C(=O)[C@H]1C[C@H](CC(=O)NC/C=C(\C)CCC=C(C)C)C(=O)N2CCc3c([nH]c4cc(CCC(=O)N(C)C)ccc34)[C@]12C	13	nt	0	90*	nt	nt
CC(C)CC#Cc1ccc2c(c1)O[C@@H](CN(C)S(=O)(=O)c1ccc(F)cc1)[C@H](C)CN([C@@H](C)CO)S2(=O)=O	nt	5	nt	nt	81*	27
O=C(NCC(c1ccc(F)cc1)N1CCOCC1)c1ccc(-c2ccccc2)cc1 (configuration not stated)	-2	10	-5	3	8	0
Cn1cnc(S(=O)(=O)N2C[C@H](O)COC[C@H]3O[C@H](CC(=O)NCc4cc(F)cc(F)c4)CC[C@@H]32)c1	nt	-2	nt	nt	-14	3
CC(C)NC(=O)N(C)C[C@@H]1Oc2ccc(NS(=O)(=O)c3ccc(F)cc3)cc2C(=O)N([C@H](C)CO)C[C@H]1C	nt	-15	nt	nt	-6	6
Cc1c2ccncc2cc2c1[nH]c1ccccc12	-41	-3	-24	34	-28	4
C[C@H](CO)N1C[C@H](C)[C@@H](CN(C)Cc2ccc(Oc3ccccc3)cc2)OCc2ccccc2-c2c(n(C)c3ccccc23)C1=O	nt	12	nt	nt	89*	8
Oc1cccc2cc(Nc3ccccc3)cnc12	nt	-3	nt	95*	94*	41
COc1ccc(Oc2ccc(/C=C/C(=O)c3ccc(O)cc3)cc2[N+](=O)[O-])cc1	81*	nt	-5	53	57	75*
SMILES	TRPM1 prom inh	LGR2 antag	LMP1 NFkB inh	Shn3 inh set2	PAX8 reporter	EWS-Fli inh
Cc1cccc(N(C)S(=O)(=O)c2ccc(-c3cnc(C4CC4)o3)cc2)c1	56	-26	12	13	99*	58*
CCOC(=O)[C@@H]1[C@@H]2C=C[C@]3(O2)[C@H](C(=O)NCc2ccccc2)N(CCCCCCO)C(=O)[C@@H]13	nt	nt	nt	nt	109*	32
Cc1c(C)c2ccc(OCC(=O)N(C)C)c(C)c2oc1=O	-9	nt	-9	-28	nt	nt
CCOc1ccccc1N(CC(=O)N1CCCC1)S(C)(=O)=O	3	2	49*	-12	14	1
COc1ccc(C(=O)Nc2nc3ccccc3[nH]2)cc1OC	-67	-76	-16	-34	nt	-78
Nc1ncnc(Sc2ccccc2)c1[N+](=O)[O-]	-6	nt	24	9	-27	-9
CCN(CC)c1ccc(/C=C/c2cccc[n+]2C)c(OC)c1	68*	26	38	89*	95*	11
CC(=O)Nc1cccc(-c2ccnc3c2CC(C(=O)NCc2cccc(Cl)c2)O3)c1 (configuration not stated)	nt	3	nt	17	34	63*
CC(C)C#Cc1ccc2c(c1)O[C@H](CN(C)S(C)(=O)=O)[C@@H](C)CN([C@H](C)CO)S2(=O)=O	nt	3	nt	nt	nt	0
COc1ccc(/C=C2/CSC/C(=C/c3ccc(OC)c(OC)c3)C2=O)cc1OC	99*	26	90*	98*	38	66*
C[C@H](NC(=O)[C@H]1[C@H](CO)[C@H]2Cn3c(ccc(-c4ccccc4)c3=O)[C@H]2N1C)c1ccccc1	nt	14	nt	nt	nt	3
C/C(=N\NC(=O)c1nn(C)cc1Br)c1ccc(NC(=O)c2ccncc2)cc1	17	-7	0	4	87*	-15
CCCc1c(C(=O)N/N=C(\C)c2ccc(O)cc2)nnn1-c1nonc1N	-2	-26	1	4	-21	nt
CCN=c1scc(-c2cccs2)n1/N=C/c1cc(OC)ccc1O	-32	-36	-27	-78	-150	nt
CNC[C@H]1Oc2cc(C#CCOC)ccc2S(=O)(=O)N([C@H](C)CO)C[C@@H]1C	nt	-4	nt	nt	-20	-2

Screens as filed in PubChem.
